Sampled rows, rich in hits. Any-hit rate of the full collection: about 4.6%.
D1 antagonist: Antagonist of Human D 1 Dopamine Receptor: qHTS; D(1A) dopamine receptor (Homo sapiens), P21728; HEK293 TREx D1 cells, calcium flux, dopamine EC80; stronger effect = lower value; activity change, negative = inhibition, % at 10 µM; actives 3.2% (n = 360,000); AID 504652, 2011; in the data active = activity change below about -30%
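After overnight tetracycline induction at 30 C, force-coupled D1 HEK293 cells took up a no-wash calcium dye at room temperature. Compounds were added and monitored 180 s, and the response to EC80 dopamine was then recorded.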
D1 PAM: Potentiators of Human D1 Dopamine Receptor: qHTS | HEK293 TREx D1 cells, calcium flux, dopamine EC20 potentiation | potentiation, % at 10 µM | actives 0.036% (n = 360,000) | AID 504651, 2011; in the data active = potentiation above about 30%
D1 agonist: Allosteric Agonists of the Human D1 Dopamine Receptor: qHTS; HEK293 T-REx D1 cells, calcium flux, agonist mode; actives 1% (n = 360,000); D(1A) dopamine receptor (Homo sapiens), P21728; activation, % at 2 µM
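Tetracycline-induced HEK293 TREx D1 cells, force-coupled to calcium signalling, were dye-loaded with a no-wash calcium kit. Compound was pin-added after a 10 s baseline. Fluorescence was read kinetically at 1 cycle/s for 180 s, with calcium rises flagged as agonism.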
TRHR enhancer: qHTS for Small Molecule Agonists and Allosteric Enhancers of Human TRH Receptor: Primary Screen for Enhancers; Thyrotropin-releasing hormone receptor (Homo sapiens), P34981; enhancement, % at 2 µM; actives 0.66% (n = 360,000); TRHR cells, fluo-8 calcium fluorescence, EC20 TRH enhancement; in the data active = enhancement above about 30%
Target sequence (P34981 whole entry, looked up): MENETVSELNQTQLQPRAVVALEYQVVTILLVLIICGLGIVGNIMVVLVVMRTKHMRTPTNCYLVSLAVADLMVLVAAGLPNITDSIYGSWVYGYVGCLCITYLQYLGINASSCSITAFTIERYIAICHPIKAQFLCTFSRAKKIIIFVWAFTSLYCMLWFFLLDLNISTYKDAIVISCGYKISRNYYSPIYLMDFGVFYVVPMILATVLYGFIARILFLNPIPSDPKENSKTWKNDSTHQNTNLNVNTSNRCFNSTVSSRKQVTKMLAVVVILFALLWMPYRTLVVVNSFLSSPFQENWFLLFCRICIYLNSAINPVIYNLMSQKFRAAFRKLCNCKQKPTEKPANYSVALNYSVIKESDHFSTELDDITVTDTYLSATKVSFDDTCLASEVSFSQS
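TRHR-expressing cells loaded with fluo-8 calcium dye were read kinetically (ex 480/em 530) during compound addition, then stimulated with an EC20 of TRH (10 nM final). Enhancement of the Gq-mediated intracellular calcium response was scored.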
TRHR ag: qHTS for Small Molecule Agonists and Allosteric Enhancers of Human TRH Receptor: Primary Screen for Agonists; TRHR cells, calcium flux fluo-8, FDSS agonist mode; activation, % at 2 µM; actives 0.18% (n = 360,000)
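In this calcium-flux screen, cells bearing human TRHR are dye-loaded with fluo-8, baselined for 10 cycles, then exposed to library compounds; positive kinetic calcium responses during the agonist phase mark hits, with TRH as control.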
Each line names hits and unclear results; the compound was inactive in the other large screens; ! = not active in a repeat. Cut-off read from the data, not from the text of the source, unless noted: active = activation above about 30%; inactive = the rest.

N#C/C(=C\c1ccc(-c2cccc(Cl)c2)o1)C(=O)Nc1cccc(C(F)(F)F)c1	none
Cc1ccc([N+](=O)[O-])cc1NC(=O)Nc1onc(C)c1C	D1 antagonist -36
CSc1ncc(Cl)c(C(=O)Nc2c(C(=O)c3ccc(Cl)cc3)oc3ccccc23)n1	TRHR enhancer 47.3
Cc1cc2c(s1)c1cnn(Cc3cccc(Br)c3)c(=O)c1n2C	none
O=C(Oc1ccc(F)cc1)c1nc(SCc2ccc(F)cc2)ncc1Cl	none
CCn1c(COc2cccc(C)c2)nc2ccccc21	D1 antagonist -32!
CN(C)c1ccc(C(=O)N/N=C/c2ccccn2)cc1	D1 antagonist -40
O=C(NC1CCN(Cc2ccccc2)CC1)c1ccccc1	none
O=C(C1CCN(S(=O)(=O)Cc2ccccc2)CC1)N1CCN(c2cccc(Cl)c2)CC1	none
Cc1ccc(N/C(N)=N/c2nc(C)cc(N3CCCCC3)n2)c(C)c1	D1 antagonist -98.7
CCOC(=O)c1ccc(CN(Cc2ccc(C)cc2)S(=O)(=O)c2ccc(NC(C)=O)cc2)cc1	none
Cc1cccc(-n2c(SCC(=O)Nc3ccc(C)c(C)c3)nc3n[nH]c(C)c3c2=N)c1	none
CC1(C)CC(=O)C2=C(C1)Nc1ccccc1N=C2	D1 agonist 39
Cc1ccc(C(C)C)c(OCc2nn(CC(=O)c3ccc(OC(F)F)cc3)c3[n+]2CCCCC3)c1	D1 agonist 91
COc1ccc(OC)c(Nc2ncnc3c2cnn3-c2cccc(C)c2)c1	D1 antagonist -40
COC(=O)c1ccc(Cl)cc1NC(=O)N1CCCn2nc(C)cc21	none
Cc1cc(C)c(NC(=O)CSc2ccc(-c3ccccn3)nn2)c(C)c1	D1 antagonist -48!
CN(C)c1ccc(CNC(=O)c2cnc3sc(N4CCOCC4)nn3c2=O)cc1	none
O=C(CN(c1cccc(C(F)(F)F)c1)S(=O)(=O)c1ccc(Cl)c([N+](=O)[O-])c1)NCc1ccccc1	D1 antagonist -31
O=C(O)c1cccc(N/N=C/c2cccnc2)c1	D1 antagonist -30.8
CCOC(=O)c1ccc(NCc2ccc(N(C)C)cc2)cc1	D1 antagonist -35
CCN(CC)C(=O)c1ccc(-c2nnc(Nc3ccc(O)cc3)c3ccccc23)cc1	D1 PAM 43
COc1ccc(/C=C2\N=C3CCCCCN3C2=O)cc1OC	none
COc1nc(-c2ccccc2)ccc1-c1noc(-c2ccc(F)cc2)n1	none
Cc1cc(NC(=O)c2ccc([N+](=O)[O-])cc2Cl)ccc1NC(=O)c1ccco1	none
COc1ccc2[nH]c3nc(SCC(=O)Nc4cccc(NC(C)=O)c4)nnc3c2c1	none
CCCCN(Cc1ccccc1)S(=O)(=O)c1ccc2c(c1)CC(C)N2C(=O)CC (configuration not stated)	none
CCOc1cc(C(=O)Nc2ccc(-c3nnc4n3CCCCC4)cc2)cc(OCC)c1OCC	none
CC(C)c1ccc(CNCc2ccccc2)cc1	D1 agonist 50.1
Cc1ccc(Nc2sc(C(=O)c3ccccc3)c(N)c2S(=O)(=O)c2ccccc2)cc1Cl	none
CCC(=O)c1ccc(OCC(=O)OCC(=O)N2CCCc3ccccc32)cc1	none
O=C1/C(=C\c2cccc([N+](=O)[O-])c2O)SC(=S)N1Cc1ccccc1	none
CCCNc1ncnc2c1c(-c1ccccc1)cn2-c1ccccc1	none
CC(=O)c1cccc(NC(=O)N2CCC(CN3CCCCC3)CC2)c1	none
O=S(=O)(NCC(c1ccco1)N1CCN(c2ccccc2F)CC1)c1ccc(F)cc1 (configuration not stated)	none
OCc1cn(-c2ccccc2)nc1-c1ccc(-c2nn(-c3ccccc3)cc2CO)cc1	none
Cc1ccccc1OCC(O)Cn1nnc2ccccc21 (configuration not stated)	D1 antagonist -54.9
O=C(CCSCc1ccccc1Cl)NCc1ccc(F)cc1Cl	D1 agonist 68
COc1ccc(C2CC(c3ccco3)n3ncnc3N2)cc1 (configuration not stated)	TRHR enhancer 37
COCCN(CCOC)Cc1c(O)ccc2c1O/C(=C\c1ccc(C)o1)C2=O	none
O=C1c2cccc3c([N+](=O)[O-])ccc(c23)C(=O)N1Cc1cccnc1	D1 antagonist -40.4
CCn1c(SCC(=O)Nc2c(C)cccc2C)nnc1-c1nonc1NC(C)=O	none
COc1ccc(CCN(C)CC(=O)Nc2c(C)cc(C)cc2C)cc1OC	none
NC(=O)C1CCN(C(=O)COc2ccc(Nc3ccccc3)cc2)CC1	none
COc1ccc(CNC(=O)c2nc(S(=O)(=O)Cc3ccccc3)ncc2Cl)cc1	D1 antagonist -36.6!
C/C=C\C=C/C(=O)Nc1cccc(C2=NOC3(C2)C[C@@H](C(N)=O)N(C(=O)c2ccc(Cl)cc2)C3)c1 (some centres not stated)	D1 antagonist -30.0
O=C(COc1ccc(Br)cc1)Nc1cccc2cccnc12	none
CCOC(=O)c1ccc(NC(=O)NCCc2cnc[nH]2)cc1	none
O=C1Nc2ccccc2C1(c1ccccc1)c1ccccc1	D1 agonist 33
CCN(CC(=O)Nc1sc2c(c1C#N)CCC(C)C2)CC(=O)NC1CCS(=O)(=O)C1 (configuration not stated)	D1 antagonist -59.6
CN(C)CCCN(Cc1ccccc1)C(=S)Nc1ccc(F)c(Cl)c1	D1 antagonist -34.2, D1 agonist 35.2
COc1ccc(N2CCN(C(CNS(=O)(=O)c3ccc(OC)c(C)c3)c3ccco3)CC2)cc1 (configuration not stated)	none (no result: D1 antagonist)
Cc1cc(OCC(=O)Nc2cccc(S(=O)(=O)N3CCCC3)c2)ccc1Cl	D1 antagonist -30.1
O=C(OCC(=O)c1cccs1)c1ccc(NC(=O)c2ccco2)cc1	D1 antagonist -33

Screening data: PubChem BioAssay, National Center for Advancing Translational Sciences (NCATS)
